SDO1 yeast rescue: sdo1-depleted yeast growth rescue. S. cerevisiae sdo1-depleted JHY4D growth rescue, OD600 30 h; hits give high values; pdr5 snq2 efflux-pump mutant strain. z-score at 10 µM. hit rate 0.21% among 140,000. AID 817;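 active means z-score above 3 at both the 24 hr and the 30 hr optical density reads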;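 further: z-score against mean and SD of all compound wells on the same plate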
sEH inh: blocks human soluble epoxide hydrolase activity; P34913; recombinant human sEH enzymatic activity assay; inhibition, % at 2 µM; hit rate 0.34% among 91,000; AID 707; in the data active means inhibition above about 80%
Target sequence (P34913 whole entry, looked up): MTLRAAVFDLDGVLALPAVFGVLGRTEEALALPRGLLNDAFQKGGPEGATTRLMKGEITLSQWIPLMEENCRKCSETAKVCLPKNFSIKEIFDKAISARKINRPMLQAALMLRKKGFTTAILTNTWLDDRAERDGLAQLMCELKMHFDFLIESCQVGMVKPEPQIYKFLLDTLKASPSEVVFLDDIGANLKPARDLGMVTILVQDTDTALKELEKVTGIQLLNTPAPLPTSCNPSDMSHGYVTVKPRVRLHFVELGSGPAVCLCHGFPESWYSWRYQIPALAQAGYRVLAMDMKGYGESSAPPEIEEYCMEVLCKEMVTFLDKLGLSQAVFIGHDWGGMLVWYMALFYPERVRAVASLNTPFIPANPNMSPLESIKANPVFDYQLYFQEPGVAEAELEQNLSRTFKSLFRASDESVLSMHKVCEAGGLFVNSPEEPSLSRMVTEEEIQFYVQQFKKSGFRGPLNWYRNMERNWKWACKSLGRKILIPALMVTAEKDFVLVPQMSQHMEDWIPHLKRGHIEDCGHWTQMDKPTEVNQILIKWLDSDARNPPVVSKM
Phagocytosis inh: macrophage phagocytosis inhibition; inhibition, % at 5 µM; J774A.1 macrophage IgG-bead phagocytosis, imaging; hit rate 0.07% among 110,000;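 active means inhibition above the mean of the plate negative controls plus 5 SD, cut at about 13% in these data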;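 further: phagocytic index as fraction of beads internalized from green versus red external bead signal; plate controls were DMSO negative control for no effect and cytochalasin-D positive control for full effect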
sEH act: soluble epoxide hydrolase (human) activation. P34913. purified human sEH enzymatic activity, activator screen. activation, % at 2 µM. hit rate 0.04% among 91,000. AID 717; in the data active means activation above about 37%
E-sel TNF inh: blocks E-selectin expression induced by TNF alpha. hit rate 0.71% among 120,000. HUVEC TNFa-induced E-selectin immunofluorescence, high content. inhibition, % at 2 µM;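 active means inhibition above the batch mean plus 3 SD, and confirmed as a hit on visual image review, cut at about 43% in these data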;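 further: 0% = TNF-stimulated DMSO wells and 100% = unstimulated control wells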
F-actin modifier: alters cytoskeleton assembly in HUVEC cells. HUVEC TNFa F-actin phalloidin imaging, high content. inhibition, % at 2 µM. hit rate 0.18% among 91,000. AID 836;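 active means inhibition above the batch mean plus 3 SD and confirmed as a hit by visual image inspection, cut at about 30% in these data, passing the limit was not always enough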
* marks the source's active call; other numbers are inactive results; nt = not tested or not shown; [ ] = another dose, or the depositor's remark. Most compounds without a hit are left out; they make up all but 0.96% or so of the library.

SMILES	SDO1 yeast rescue	sEH inh	Phagocytosis inh	sEH act	E-sel TNF inh	F-actin modifier
CCOC(=O)c1ccc(-n2ccnc2)c(NC(=O)c2ccc(Cl)cc2)c1	-1.5	nt	-3	nt	62*	nt
CCCCOc1ccc(C(=O)N2CC(C)OC(C)C2)cc1 (stereo unspecified)	0.63	-11	-2	9	26	0
CC(C)n1c(SCC(=O)Nc2nc3c(s2)CCCC3)nc2c1c(=O)n(C)c(=O)n2C	-0.34	6	nt	-2	100*	1
CC(C(=O)O)C1SC(=O)NC1=O (stereo unspecified)	-0.56	16	1	-16	70*	4
CN1C(=O)S/C(=C\c2ccccc2OCc2ccc(C(=O)O)cc2)C1=O	nt	nt	nt	nt	100*	nt
O=C(Oc1nsnc1N1CCOCC1)N1CCOCC1	0.8	-9	-1	9	77*	-3
CCOC(=O)c1sc2nccc(OC)c2c1N=CNOC	nt	nt	nt	nt	6	nt
COC(=O)C(O)(CC(=O)Nc1ccccc1OC)C(F)(F)F (stereo unspecified)	0.76	-7	nt	10	16	-14
CCC(=O)c1ccc(N2CCCC2)c(F)c1	0.49	-39	nt	39*	-3	4
O=C(Nc1nccs1)c1csc2c1CCCC2	-1.2	-5	nt	5	10	-1
CCn1cc(C(=O)O)c(=O)c2cc(F)c(N3CCN(C(=S)NC(=O)c4ccc(Br)cc4)CC3)cc21	nt	nt	nt	nt	74*	nt
O=C(CC(=O)NC1CCCCC1)N/N=C/c1ccccc1Cl	-0.1	nt	-5	nt	nt	nt
CC(=O)Nc1cccc(NC(=O)C2CC3CCC2C3)c1 (stereo unspecified)	1.1	2	-1	0	-9	nt
CCCCNC(=O)C1CCCN(S(=O)(=O)c2ccc(-n3cnnn3)cc2)C1 (stereo unspecified)	1.9	-1	0	-1	4	-22
O=C(COc1ccc(Cl)cc1)NC1=NN(c2ccccc2)C(=O)C1	0.37	nt	-1	nt	nt	nt
O=C(Nc1ccc(F)cc1)N1CCOCC1	0.89	5	1	-5	77*	36
N#CC1(c2ccc(NC(=O)c3ccccc3F)cc2)CCCC1	0.12	nt	-6	nt	6	nt
Cc1noc(C)c1C1(O)CCCCCCCCCCC1	-0.85	nt	1	nt	nt	nt
COC(=O)c1cc2oc(C)cc2n1CC(=O)N1CCCc2ccccc21	-1.7	-1	0	0	71*	18
O=C(CSc1ncn[nH]1)CSc1ncn[nH]1	nt	nt	nt	nt	10	nt
COc1ccc(OC)c(CCNC(=O)CSc2ccsc2[N+](=O)[O-])c1	nt	nt	nt	nt	77*	nt
CC1CN(C(=O)Nc2ccc3c(c2)OCO3)CC(C)O1 (stereo unspecified)	-0.6	8	0	-7	nt	-14
O=C(Cn1ncc2c(=O)oc3ccccc3c21)N1CCc2ccccc2C1	-0.59	nt	nt	nt	90*	nt
CCOc1ccc(-n2cc(C(=O)NCc3ccco3)c3cc(OC)c(OC)cc3c2=O)cc1	0.25	-13	2	12	nt	63*
Cc1nn(-c2ccccc2)c(Cl)c1C(=O)N(C)c1nc(-c2ccc(F)cc2)cs1	-1.1	nt	-4	nt	nt	nt
SMILES	SDO1 yeast rescue	sEH inh	Phagocytosis inh	sEH act	E-sel TNF inh	F-actin modifier
COc1ccccc1NC(=S)N(Cc1ccco1)Cc1cc2cccc(C)c2[nH]c1=O	-0.56	nt	-10	nt	61*	nt
CC1CCCC(NC(=O)Cc2ccc(Br)cc2)C1C (stereo unspecified)	-1.7	53	nt	-52	22	-6
CCn1c(SCC(=O)NCC2CCCO2)nc2c(c1=O)SC(C)C2 (stereo unspecified)	0.63	nt	0	nt	92*	nt
Cc1c(C(=O)NC(C)c2ccncc2)oc2ccccc12 (stereo unspecified)	0.38	-24	-1	21	100*	8
Cc1cc(NC(=O)Cn2c(=O)c3c(ncn3CC(C)C)n(Cc3ccccc3)c2=O)no1	0.17	nt	0	nt	-30	nt
O=C(NCc1nnc(SCC(=O)N2CCCc3ccccc32)o1)c1ccco1	nt	nt	nt	nt	-25	nt
c1ccc(Nc2ccc3c4c(cccc24)CC3)cc1	-1.7	3	nt	-2	14	12
COc1ccc(C(=O)Nc2ccc3oc(Cc4ccc(Cl)cc4)nc3c2)cc1OC	-1.4	nt	nt	nt	-4	13
Cc1occc1C(=O)NCc1ccc2c(c1)OCO2	1.2	8	-3	-7	12	3
CCn1c(SCC(=O)NC2CCCCC2)nc2c(c1=O)SC(C)C2 (stereo unspecified)	-1.7	-2	nt	4	-37	nt
COc1ccc(-n2c(C)c3c(OC)cccc(=O)c3c2C)cc1	-1.3	8	1	-7	56*	8
COc1cc(C(=O)N(Cc2ccco2)Cc2cc3ccccc3[nH]c2=O)cc(OC)c1OC	0.93	nt	-4	nt	nt	35*
Cc1ccc(SCCC(=O)Nc2ccccc2C(=O)NC(C)C)cc1	-0.01	nt	-8	nt	67*	nt
COC(=O)Nc1cc(C(F)(F)F)ccc1N1CCN(c2ccccc2)CC1	0.51	-1	90*	2	-34	-5
O=C(Nc1ccccc1)C1=C(c2ccccc2)S(=O)(=O)CCS1(=O)=O	nt	nt	nt	nt	100*	nt
COc1ccc(S(=O)(=O)Nc2ccc(NC(C)=O)cc2)cc1	0.72	-16	nt	13	-3	-6
CCNC(=O)C1CC(=O)N(CC)C(=Nc2cc(Cl)c(O)c(Cl)c2)S1 (stereo unspecified)	0.71	9	0	-7	-2	-4
O=c1ccccn1Cc1c(F)cccc1Cl	0.87	-2	0	1	15	-12
COC(=O)c1ccc(NC(=O)CSCc2ccccc2C)cc1	-1.3	20	0	-19	-6	3
O=C(NC(C(=O)O)c1ccccc1)c1ccccc1 (stereo unspecified)	-0.03	13	1	-10	10	-6
COc1ccc(S(=O)(=O)Nc2ccc(N(C)C(C)=O)cc2)cc1	0.3	-9	192*	8	7	10
O=C(c1cccc(F)c1)N1CCN(c2cc(N3CCCCC3)c(F)cc2[N+](=O)[O-])CC1	-0.74	-7	0	6	51*	16
CC1c2nc3ccccc3n2C(CC(=O)NC2CC2)C(=O)N1Cc1ccccc1 (stereo unspecified)	nt	nt	nt	nt	-5	nt
C=CCn1c(SCC(=O)NCc2ccccc2)nnc1-c1ccccc1O	-0.02	-1	2	6	40*	22
CCN(CC)S(=O)(=O)c1ccc(OC)c(NC(=O)CSc2cc(Cl)ccc2Cl)c1	-0.36	nt	-4	nt	nt	nt
CC(=O)c1c(C)[nH]c(C(=O)Nc2ccccc2N2CCOCC2)c1C	nt	nt	nt	nt	75*	nt
O=C1CC(c2ccccc2)CC2=C1CN(C1CCCCC1)CN2 (stereo unspecified)	0.37	-11	0	9	70*	2

Screening data: PubChem BioAssay, several laboratories
